IDE exosite FP = insulin-degrading enzyme (human) exo-site inhibition | P14735 | 6.3% of 17,000 active | z-score at 20 µM | AID 1259349 | purified IDE, FL-6b probe fluorescence polarization; active compounds read low;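 active = z-score of -3 or lower, meaning strong loss of probe binding signal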;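 note: His-tagged human IDE residues 42-1019 made in E. coli with 30 nM FL-6b probe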
Of the large screens only hits and unclear results are named; the others gave an inactive call. Many of the other results were omitted from the sample, so hits are more common in it than they were.

OC[C@H]1[C@H](c2ccc(-c3ccccc3)cc2)[C@H]2CN(Cc3cncnc3)CCCCN21	none
N#C[C@@H]1[C@@H](c2ccc(-c3cccnc3)cc2)[C@H](CO)N1C(=O)C1CCC1	none
CCCC#Cc1ccc([C@@H]2[C@@H](CO)N3C(=O)CN(C(=O)c4cccnc4)C[C@H]23)cc1	none
O=C(CN1CCOCC1)N1CCCCN2[C@@H](CO)[C@H](c3ccc(C#Cc4ccccc4)cc3)[C@@H]2C1	IDE exosite FP -7.1
O=C(c1cccc(F)c1)N1CC(=O)N2[C@@H](CO)[C@H](c3ccc(-c4cccnc4)cc3)[C@@H]2C1	none
Cc1ccc(-c2ccc([C@@H]3[C@@H](CO)N4C(=O)CN(C(=O)c5ccccc5)C[C@H]34)cc2)cc1	none
CO[C@@H](C(=O)N(C)C[C@@H]1OCc2ccccc2-c2ccccc2C(=O)N([C@H](C)CO)C[C@@H]1C)c1ccccc1	none
O=C(Nc1ccccc1)N1CCCCN2[C@H](CO)[C@@H](c3ccc(C#Cc4ccccc4)cc3)[C@@H]2C1	none
Cc1ccc(-c2ccc([C@@H]3[C@@H](CO)N4CCCCN(C(=O)c5ccc(F)cc5)C[C@@H]34)cc2)cc1	none
Cc1ccc(-c2ccc([C@@H]3[C@H]4CN(C(=O)c5cccnc5)CC(=O)N4[C@H]3CO)cc2)cc1	IDE exosite FP -3.59
CC(=O)N1CCCCN2[C@H](CO)[C@@H](c3ccc(-c4cccc(C)c4)cc3)[C@@H]2C1	IDE exosite FP -3.5
O=C(Nc1cccc(F)c1)N1CC(=O)N2[C@H](CO)[C@@H](c3ccc(-c4cccc(F)c4)cc3)[C@H]2C1	none
O=C(c1ccccc1)N1CC(=O)N2[C@@H](CO)[C@H](c3ccc(C4=CCCC4)cc3)[C@@H]2C1	none
COc1ccc(-c2ccc([C@H]3[C@H](C#N)N(C(=O)C4CCCC4)[C@H]3CO)cc2)cc1	none
O=C(Nc1ccccc1F)N1CC(=O)N2[C@H](C1)[C@H](c1ccc(C#Cc3ccccc3)cc1)[C@@H]2CO	IDE exosite FP -4.1
O=C(C1CCOCC1)N1CC(=O)N2[C@H](CO)[C@@H](c3ccc(/C=C/c4ccccc4)cc3)[C@@H]2C1	IDE exosite FP -5.5
CCS(=O)(=O)N1CCCCN2[C@H](CO)[C@@H](c3ccc(C#Cc4ccccc4OC)cc3)[C@H]2C1	IDE exosite FP -6.5
O=C(Cc1ccccc1)N1CC(=O)N2[C@H](CO)[C@H](c3ccc(C#Cc4ccccc4)cc3)[C@H]2C1	none
COc1cccc(C#Cc2ccc([C@H]3[C@H]4CN(S(=O)(=O)c5ccccc5C)CC(=O)N4[C@H]3CO)cc2)c1	none
O=C(Cc1cccnc1)N1CC(=O)N2[C@@H](CO)[C@H](c3ccc(-c4cccc(F)c4)cc3)[C@@H]2C1	none
O=S(=O)(c1cccs1)N1CCCCN2[C@H](CO)[C@H](c3ccc(Br)cc3)[C@@H]2C1	none
O=C1CN(Cc2ccc(F)cc2)C[C@H]2[C@H](c3ccc(-c4ccccc4F)cc3)[C@@H](CO)N12	none
CCCNC(=O)N1CC(=O)N2[C@@H](CO)[C@@H](c3ccc(C#Cc4cccc(OC)c4)cc3)[C@@H]2C1	none
O=C(Nc1ccccc1F)N1CCCCN2[C@@H](CO)[C@H](c3ccc(C#Cc4cccnc4)cc3)[C@@H]2C1	IDE exosite FP -4.65
COc1ccc(C#Cc2ccc([C@H]3[C@H](CO)N4C(=O)CN(C(=O)NC(C)C)C[C@@H]34)cc2)cc1	none
O=C(C[C@@H]1CC[C@@H]2NC[C@H](O)COC[C@H]2O1)NCc1ccc2c(c1)OCO2	none
C/C=C/c1ccc([C@H]2[C@@H](CO)N(C(=O)CC)[C@H]2CNC(=O)CC)cc1	none
CN(C)C(=O)c1cccc(-c2ccc([C@H]3[C@H]4CN(S(C)(=O)=O)CCCCN4[C@H]3CO)cc2)c1	none
Cc1ccc(-c2ccc([C@@H]3[C@@H](CO)N4C(=O)CN(C(=O)c5cccnc5)C[C@H]34)cc2)cc1	none
OC[C@@H]1[C@@H](c2ccc(C#Cc3ccccc3)cc2)[C@@H]2CN(CC3CCOCC3)CCCCN12	none
O=C(CN1CCOCC1)N1CCCCN2[C@@H](CO)[C@@H](c3ccc(C#Cc4ccccc4)cc3)[C@@H]2C1	IDE exosite FP -5.5
Cc1cccc(-c2ccc([C@H]3[C@@H](CO)N4CCCCN(S(=O)(=O)c5cn(C)cn5)C[C@@H]34)cc2)c1	none
O=C(Nc1ccccc1F)N1CCCCN2[C@H](CO)[C@H](c3ccc(-c4cccnc4)cc3)[C@H]2C1	none
Cc1ccccc1-c1ccc([C@@H]2[C@@H](CO)N3CCCCN(S(=O)(=O)Cc4ccccc4)C[C@H]23)cc1	none
COc1cccc(C#Cc2ccc([C@@H]3[C@@H](CO)N(C(=O)C4CCOCC4)[C@H]3C#N)cc2)c1	none
Cc1ccccc1-c1ccc([C@H]2[C@@H](CO)N3C(=O)CN(C(=O)c4ccccc4)C[C@@H]23)cc1	IDE exosite FP -8.3
O=C(Nc1ccc(F)cc1)N1CC(=O)N2[C@H](C1)[C@@H](c1ccc(C#CC3CC3)cc1)[C@@H]2CO	none
CC(=O)N1CC2(C1)[C@H](c1ccccc1)[C@@H](CO)N2Cc1ccccc1	none

Assay outcomes from PubChem BioAssay.
